This passage reports Potency and outcome results from PubChem BioAssay (Tox21).

Several values for one entry are separate records, joined by “and”; a condition that tells them apart may be missing. Equal values may be shown once. Results filed as inconclusive are left out. More than one record can exist for a structure, and the calls need not agree. Activity calls are given as the source filed them. Unless noted, calls come from the whole dose curve; as a rule, active = well fitted curve in the direction sought with a large enough effect in the repeat runs; inconclusive = weak or mixed curves; inactive = no such curve, though single readings can be large; an effect the other way counts as inactive or inconclusive.

Assay [1] can be described thus: Human pregnane X receptor (PXR) small molecule agonists, qHTS cell viability counter screen (AID 1346977). Note: nearly all actives have a fitted effect of over 50% in size. The gist of the method: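 HepG2 cells stably carrying the PXR-Luc reporter are cultured with 5% charcoal-stripped FBS and treated with compounds for 24hr. CellTiter-Fluor is added at 23hr and fluorescence is read after 1hr.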
Background: qHTS replaces the single test concentration by a dilution series.

The nature of assay [2]: Caspase-3/7 induction in HepG2 cells by small molecules, qHTS assay (AID 1346978). Note: nearly all actives have a fitted effect of over 15% in size. The gist of the method: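 Wild-type HepG2 cells, 2,000/well, settled 5 hr at 37 C and 5% CO2, then compound-treated for 17 hr; caspase-3/7 activity read by luminescent Caspase-Glo 3/7 after 30 min at room temperature.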
Assay [3] in a line: Caspase-3/7 induction in CHO-K1 cells by small molecules, qHTS cell viability counter screen (AID 1346979). Note: nearly all actives have a fitted effect of over 35% in size. The gist of the method: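 Seeding: 1,500 CHO-K1 cells/well. Rest: 5hr, 37C. Treatment: compounds in DMSO, 16hr. Read: CellTiter-Fluor, 1hr, fluorescence.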
Assay [4] is described as follows: Caspase-3/7 induction in HepG2 cells by small molecules, qHTS cell viability counter screen (AID 1346981). Note: series mostly up to about 92 µM; nearly all actives have a fitted effect of over 30% in size. The procedure, abridged:
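After a 5-hr attachment period at 37 C and 5% CO2, wild-type HepG2 cells received compounds in DMSO. Sixteen hours later CellTiter-Fluor was dispensed and the fluorescent signal quantified after a further hour.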

The target in assay [5] is Nuclear receptor subfamily 1 group I member 2 (Homo sapiens) (UniProt O75469). The experiment in a line: Human pregnane X receptor (PXR) small molecule agonists, qHTS assay (AID 1346982). Note: nearly all actives have a fitted effect of over 35% in size. Note: potency is the fitted concentration of half-maximal effect. The gist of the method: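 Tox21 qHTS; PXR-Luc HepG2; compounds pinned from DMSO; 24 hr, 37 C; ONE-Glo luciferase detection, 30 min room temperature.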
Assay [6] has the same target. Nature of the assay: CYP3A4 induction through human pregnane X receptor (PXR) by small molecules, qHTS assay (AID 1346984). Note: nearly all actives have a fitted effect of over 40% in size. The gist of the method: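 Cells (DPX-2; HepG2 with PXR element plus CYP3A4-promoter luciferase) settled 5hr, then were treated 24hr at 37C. A 3hr, 3uM-final Luciferin-IPA step preceded luminescence measurement with One-Glo.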
Assay [7] shares this target. Nature of the assay: Human pregnane X receptor (PXR) activation by small molecules, qHTS assay (AID 1346985). Note: nearly all actives have a fitted effect of over 40% in size. The procedure, abridged:
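DPX-2 cells (HepG2 co-transfected with a PXR response element and a CYP3A4-promoter luciferase construct) were seeded at 2,000 per well, rested 5 hr at 37C, then exposed to DMSO-dissolved compounds for 24 hr. Activation was read as luciferase luminescence.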

The target in assay [8] is Cytochrome P450 2D6 (Homo sapiens) (UniProt P10635). The experiment in a line: Cytochrome P450 Family 2 Subfamily D Member 6 (CYP2D6) small molecule antagonists: luciferase reporter qHTS assay (AID 1671196). Note: nearly all actives have a fitted effect of over 50% in size. Note: potency is the fitted concentration of half-maximal effect. The gist of the method: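 Room-temperature luminescent CYP2D6 activity assay: compound preincubated 10 min with enzyme–substrate mix, NADPH-initiated reaction 1 h, detection reagent 20 min before reading.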

The target of assay [9] is Cytochrome P450 2C19 (Homo sapiens) (UniProt P33261). Nature of the assay: Cytochrome P450 Family 2 Subfamily C Member 19 (CYP2C19) small molecule antagonists: luciferase reporter qHTS assay (AID 1671197). Note: nearly all actives have a fitted effect of over 65% in size. Note: potency is the fitted concentration of half-maximal effect. The procedure, abridged: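 Luminescent readout of CYP2C19 activity: luciferin product detected 20 min after adding detection reagent. Before that, compound and enzyme-substrate mix preincubated 10 min at room temperature; NADPH-regenerating system started a 1 h, 37C reaction. Ketoconazole as positive control.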

The target of assay [10] is Cytochrome P450 2C9 (Homo sapiens) (UniProt P11712). The experiment in a line: Cytochrome P450 Family 2 Subfamily C Member 9 (CYP2C9) small molecule antagonists: luciferase reporter qHTS assay (AID 1671198). Note: nearly all actives have a fitted effect of over 50% in size. Note: potency is the fitted concentration of half-maximal effect. The procedure, abridged:
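P450-Glo proluciferin substrate with CYP2C9 enzyme; 10 min RT preincubation, then NADPH regeneration 1 h at 37C; luciferin detection reagent 20 min RT, luminescence in relative luminescence units.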

Assay [11] addresses Cytochrome P450 1A2 (Homo sapiens) (UniProt P05177). The experiment in a line: Cytochrome P450 Family 1 Subfamily A Member 2 (CYP1A2) small molecule antagonists: luciferase reporter qHTS assay (AID 1671199). Note: nearly all actives have a fitted effect of over 50% in size. Note: potency is the fitted concentration of half-maximal effect. The procedure, abridged: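 Room-temperature CYP1A2 reaction with proluciferin substrate: compounds added from DMSO, 10 min preincubation, NADPH regeneration for 1 h. Luciferin detection reagent then added; luminescence recorded as RLU.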
In general terms: Reporter assays use an easily measured gene product as a stand-in for the process of interest.

Assay [12] concerns the target Voltage-gated inwardly rectifying potassium channel KCNH2 (Homo sapiens) (UniProt Q12809). Nature of the assay: Human Ether-a-go-go-Related Gene (hERG) channel small molecule antagonists: fluorescence cell-based qHTS assay (AID 1671200). The procedure, abridged:
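First, 1000 cells per well are seeded and cultured overnight at 37 C. Next, FluxOR II dye is loaded for 1 h at room temperature, protected from light. After 10 more minutes, stimulus is added and fluorescence is read.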

Assay [13] has as its target Cytochrome P450 3A4 (Homo sapiens) (UniProt P08684). Nature of the assay: Cytochrome P450 Family 3 Subfamily A Member 4 (CYP3A4) small molecule antagonists: luciferase reporter qHTS assay (AID 1671201). The procedure, abridged: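 Enzyme and proluciferin substrate are mixed with test chemicals for 10 min, then NADPH regeneration system drives turnover for 1 h at room temperature. A detection reagent halts the reaction; luminescence after 20 min gives relative activity.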

Assay [14] concerns the target Thyrotropin-releasing hormone receptor (Homo sapiens) (UniProt P34981). Nature of the assay: qHTS assay to identify small molecule agonists of the thyrotropin-releasing hormone receptor (TRHR) signaling pathway (AID 1346891; calls by dose curve;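 note: HEK293 cells expressing TRHR with calcium dye readout; series mostly up to about 58 µM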). The procedure, abridged:
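Kinetic fluorescence (3 min, 1 s intervals) reported intracellular calcium after compound transfer onto TRHR-Hek293 cells pre-loaded with dye for 2 h at 37 °C.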

The target of assay [15] is Acetylcholinesterase (Homo sapiens) (UniProt P22303). Nature of the assay: Acetylcholinesterase (AChE) small molecule antagonists: enzyme-based qHTS assay (AID 1347397; calls by dose curve; note: nearly all actives have a fitted effect of over 55% in size). The note with it: Potency: AChE enzyme activity inhibition. The gist of the method:
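Colorimetric DTNB read-out of thiocholine released from acetylthiocholine by recombinant human AChE (50 mU/mL as dispensed). Compounds were preincubated 30 min at RT before substrate/DTNB addition, with a 10 min RT reaction.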

Assay [16] has the same target. The experiment in a line: Acetylcholinesterase (AChE) small molecule antagonists: fluorescence cell-based qHTS assay (AID 1347398; calls by dose curve; note: nearly all actives have a fitted effect of over 50% in size). The note with it: Potency: AChE activity. The gist of the method: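 SH-SY5Y, 2,000 cells/well, attached overnight; cmpd 30 min 37 C; acetylthiocholine/Thiolite Green cocktail 40 min RT; fluorescence Ex/Em 490/520 nm.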
Assay [17] has the same target. The experiment in a line: Acetylcholinesterase (AChE) small molecule antagonists: enzyme-based qHTS assay with human liver microsomes (AID 1347399; calls by dose curve; note: nearly all actives have a fitted effect of over 60% in size). The note with it: Potency: qHTS inhibition. The gist of the method:
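Recombinant human AChE (50 mU/mL in the enzyme mix) and human liver microsomes (0.25 mg/mL final) were preincubated with compound and NADPH (0.25 mg/mL final) for 30 min at 37 C. Acetylthiocholine/DTNB was then added; thiocholine was read colorimetrically after 10 min at room temperature.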

Assay [18] has the same target. Nature of the assay: Acetylcholinesterase (AChE) small molecule antagonists: colormetric cell-based qHTS assay (AID 1347395; calls by dose curve; note: nearly all actives have a fitted effect of over 30% in size). The procedure, abridged: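 Quantitative HTS in attached SH-SY5Y cells: 30 min compound exposure, then 90 min with acetylthiocholine and DTNB at 37 C; colour from thiocholine reports AChE activity.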
Assay [19] is described as follows: Caspase-3/7 induction in CHO-K1 cells by small molecules, qHTS assay (AID 1346980). Note: nearly all actives have a fitted effect of over 15% in size. The procedure, abridged: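 Wild-type CHO-K1 cells exposed to compounds for 17hr at 37 C, 5% CO2. Caspase-3/7 activity then measured by Caspase-Glo 3/7 luminescence after 30min at room temperature.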

Voltage-gated inwardly rectifying potassium channel KCNH2 (Homo sapiens), sequence (Q12809 whole entry, looked up): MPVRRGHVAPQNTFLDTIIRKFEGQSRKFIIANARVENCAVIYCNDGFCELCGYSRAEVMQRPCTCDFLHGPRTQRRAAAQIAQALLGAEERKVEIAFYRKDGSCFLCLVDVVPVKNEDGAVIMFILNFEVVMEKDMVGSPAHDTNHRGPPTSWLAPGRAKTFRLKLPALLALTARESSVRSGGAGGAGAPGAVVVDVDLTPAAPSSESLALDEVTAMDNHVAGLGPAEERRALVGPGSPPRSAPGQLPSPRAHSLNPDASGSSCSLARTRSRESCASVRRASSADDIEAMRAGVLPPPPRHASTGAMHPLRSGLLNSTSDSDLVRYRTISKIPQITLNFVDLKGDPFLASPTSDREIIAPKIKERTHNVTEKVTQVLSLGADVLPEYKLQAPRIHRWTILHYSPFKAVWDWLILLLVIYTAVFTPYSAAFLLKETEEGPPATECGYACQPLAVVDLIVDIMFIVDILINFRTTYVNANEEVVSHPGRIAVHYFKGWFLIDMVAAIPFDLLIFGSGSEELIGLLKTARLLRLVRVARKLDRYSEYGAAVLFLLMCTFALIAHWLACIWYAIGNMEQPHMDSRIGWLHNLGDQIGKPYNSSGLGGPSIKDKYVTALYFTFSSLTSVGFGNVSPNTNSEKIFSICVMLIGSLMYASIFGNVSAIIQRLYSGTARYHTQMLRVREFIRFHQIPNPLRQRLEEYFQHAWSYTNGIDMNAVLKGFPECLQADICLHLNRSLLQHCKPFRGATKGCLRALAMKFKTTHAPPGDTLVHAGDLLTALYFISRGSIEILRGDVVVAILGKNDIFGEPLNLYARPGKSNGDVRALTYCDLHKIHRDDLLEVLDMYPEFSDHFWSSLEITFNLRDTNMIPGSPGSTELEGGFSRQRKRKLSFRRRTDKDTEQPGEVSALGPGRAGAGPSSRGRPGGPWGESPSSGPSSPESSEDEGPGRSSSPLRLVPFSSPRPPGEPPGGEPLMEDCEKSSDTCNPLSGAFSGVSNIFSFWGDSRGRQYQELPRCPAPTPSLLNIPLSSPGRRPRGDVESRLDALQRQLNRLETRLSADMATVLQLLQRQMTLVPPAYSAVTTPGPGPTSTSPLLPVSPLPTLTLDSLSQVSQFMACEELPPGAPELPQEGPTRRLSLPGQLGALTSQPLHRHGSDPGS
Acetylcholinesterase (Homo sapiens), sequence (P22303 whole entry, looked up): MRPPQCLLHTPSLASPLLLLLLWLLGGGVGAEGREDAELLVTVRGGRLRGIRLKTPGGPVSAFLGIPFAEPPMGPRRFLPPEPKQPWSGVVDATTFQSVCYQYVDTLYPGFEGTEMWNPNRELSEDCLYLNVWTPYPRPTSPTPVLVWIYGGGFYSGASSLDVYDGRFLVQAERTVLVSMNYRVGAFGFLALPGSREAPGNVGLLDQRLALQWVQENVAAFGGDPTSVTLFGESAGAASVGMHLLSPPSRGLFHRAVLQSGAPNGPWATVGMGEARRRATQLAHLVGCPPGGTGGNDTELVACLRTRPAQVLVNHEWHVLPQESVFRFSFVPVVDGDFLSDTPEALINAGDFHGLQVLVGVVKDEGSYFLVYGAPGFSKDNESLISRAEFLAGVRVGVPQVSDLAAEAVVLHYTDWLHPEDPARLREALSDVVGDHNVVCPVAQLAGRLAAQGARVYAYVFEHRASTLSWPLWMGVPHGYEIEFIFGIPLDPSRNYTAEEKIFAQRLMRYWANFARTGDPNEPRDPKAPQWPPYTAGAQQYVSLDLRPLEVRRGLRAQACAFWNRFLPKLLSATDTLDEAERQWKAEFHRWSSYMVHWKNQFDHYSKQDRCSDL
Thyrotropin-releasing hormone receptor (Homo sapiens), sequence (P34981 whole entry, looked up): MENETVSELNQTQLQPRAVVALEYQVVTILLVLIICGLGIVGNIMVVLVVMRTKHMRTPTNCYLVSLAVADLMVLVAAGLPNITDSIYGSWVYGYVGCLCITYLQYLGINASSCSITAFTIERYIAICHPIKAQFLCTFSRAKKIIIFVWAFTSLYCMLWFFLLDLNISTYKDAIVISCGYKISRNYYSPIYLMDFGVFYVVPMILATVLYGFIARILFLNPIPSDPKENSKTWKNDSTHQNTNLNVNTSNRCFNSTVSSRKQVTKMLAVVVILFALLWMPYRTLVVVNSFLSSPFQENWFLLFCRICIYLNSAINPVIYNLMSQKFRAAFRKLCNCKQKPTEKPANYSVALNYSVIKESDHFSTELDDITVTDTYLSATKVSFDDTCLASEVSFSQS
Cytochrome P450 2C9 (Homo sapiens), sequence (P11712 whole entry, looked up): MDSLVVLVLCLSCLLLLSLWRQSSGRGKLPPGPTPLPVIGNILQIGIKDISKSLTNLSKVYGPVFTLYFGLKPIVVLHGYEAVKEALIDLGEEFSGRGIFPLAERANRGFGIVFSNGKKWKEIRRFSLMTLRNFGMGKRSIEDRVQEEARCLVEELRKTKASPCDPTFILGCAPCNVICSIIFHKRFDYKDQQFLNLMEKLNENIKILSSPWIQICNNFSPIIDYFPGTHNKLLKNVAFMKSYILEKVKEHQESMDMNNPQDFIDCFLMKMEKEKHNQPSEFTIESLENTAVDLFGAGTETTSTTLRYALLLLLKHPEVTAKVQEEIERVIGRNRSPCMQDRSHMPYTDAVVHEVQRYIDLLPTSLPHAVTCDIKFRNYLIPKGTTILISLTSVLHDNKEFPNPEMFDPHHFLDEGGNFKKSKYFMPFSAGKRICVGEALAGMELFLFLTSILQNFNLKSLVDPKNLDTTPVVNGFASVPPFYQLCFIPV
Cytochrome P450 2D6 (Homo sapiens), sequence (P10635 whole entry, looked up): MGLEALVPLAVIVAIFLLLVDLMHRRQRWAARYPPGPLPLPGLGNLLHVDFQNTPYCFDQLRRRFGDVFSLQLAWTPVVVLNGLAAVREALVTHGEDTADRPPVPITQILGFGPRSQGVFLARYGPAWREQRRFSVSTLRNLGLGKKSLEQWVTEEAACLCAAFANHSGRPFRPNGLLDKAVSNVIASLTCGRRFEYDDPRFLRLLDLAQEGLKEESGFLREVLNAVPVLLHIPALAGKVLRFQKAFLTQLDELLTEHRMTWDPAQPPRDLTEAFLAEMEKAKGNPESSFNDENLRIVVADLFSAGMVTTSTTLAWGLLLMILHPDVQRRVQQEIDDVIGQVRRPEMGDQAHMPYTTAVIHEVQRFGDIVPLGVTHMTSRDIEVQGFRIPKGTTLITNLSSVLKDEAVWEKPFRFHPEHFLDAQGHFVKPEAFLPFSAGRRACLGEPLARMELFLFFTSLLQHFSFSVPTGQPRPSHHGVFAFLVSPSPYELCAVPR
Cytochrome P450 3A4 (Homo sapiens), sequence (P08684 whole entry, looked up): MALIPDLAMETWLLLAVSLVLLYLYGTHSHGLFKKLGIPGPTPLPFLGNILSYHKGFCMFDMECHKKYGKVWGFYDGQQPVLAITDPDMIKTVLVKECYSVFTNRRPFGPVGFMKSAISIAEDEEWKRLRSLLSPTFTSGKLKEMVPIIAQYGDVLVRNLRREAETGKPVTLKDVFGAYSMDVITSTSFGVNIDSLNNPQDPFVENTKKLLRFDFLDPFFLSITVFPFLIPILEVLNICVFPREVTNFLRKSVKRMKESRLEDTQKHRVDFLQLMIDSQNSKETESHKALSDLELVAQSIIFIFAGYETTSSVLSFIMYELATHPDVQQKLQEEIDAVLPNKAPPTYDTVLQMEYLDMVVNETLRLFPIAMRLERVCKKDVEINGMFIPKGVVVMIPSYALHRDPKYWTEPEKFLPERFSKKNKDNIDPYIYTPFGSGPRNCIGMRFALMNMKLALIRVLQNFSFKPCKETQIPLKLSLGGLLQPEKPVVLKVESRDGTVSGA
Cytochrome P450 2C19 (Homo sapiens), sequence (P33261 whole entry, looked up): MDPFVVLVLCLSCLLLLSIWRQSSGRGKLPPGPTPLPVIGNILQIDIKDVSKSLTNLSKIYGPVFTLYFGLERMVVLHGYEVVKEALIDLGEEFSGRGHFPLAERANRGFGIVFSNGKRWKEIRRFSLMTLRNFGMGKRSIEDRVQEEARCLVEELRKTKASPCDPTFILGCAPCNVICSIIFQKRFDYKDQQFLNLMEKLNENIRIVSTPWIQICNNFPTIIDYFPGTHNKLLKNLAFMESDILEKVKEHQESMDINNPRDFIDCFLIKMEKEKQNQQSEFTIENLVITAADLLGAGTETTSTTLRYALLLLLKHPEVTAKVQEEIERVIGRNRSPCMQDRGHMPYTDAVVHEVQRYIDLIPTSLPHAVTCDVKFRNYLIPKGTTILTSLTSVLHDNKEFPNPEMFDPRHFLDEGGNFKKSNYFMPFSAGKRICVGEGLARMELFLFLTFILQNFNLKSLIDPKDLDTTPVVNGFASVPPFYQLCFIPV
Cytochrome P450 1A2 (Homo sapiens), sequence (P05177 whole entry, looked up): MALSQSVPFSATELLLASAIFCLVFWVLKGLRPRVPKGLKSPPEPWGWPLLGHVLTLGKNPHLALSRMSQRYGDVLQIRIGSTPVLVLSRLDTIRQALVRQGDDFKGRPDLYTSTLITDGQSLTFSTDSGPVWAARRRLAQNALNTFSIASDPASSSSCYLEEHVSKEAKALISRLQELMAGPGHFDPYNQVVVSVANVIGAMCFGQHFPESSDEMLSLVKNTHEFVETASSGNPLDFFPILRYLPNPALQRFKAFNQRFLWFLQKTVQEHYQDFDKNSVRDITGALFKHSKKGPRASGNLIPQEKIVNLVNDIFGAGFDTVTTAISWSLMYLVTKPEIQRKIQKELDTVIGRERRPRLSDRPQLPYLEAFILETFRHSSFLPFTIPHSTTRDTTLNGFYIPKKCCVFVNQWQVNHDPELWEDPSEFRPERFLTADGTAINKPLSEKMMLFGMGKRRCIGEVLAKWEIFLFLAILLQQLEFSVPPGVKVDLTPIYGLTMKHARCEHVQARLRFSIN

As for `CCCCCCCCCCCCCCCCCC(=O)O`, the Potency entry in assay [1], in assay [3], in [4], in [6], in assay [7] and in assay [12] was “inactive” in each case. Also, the Potency result in assay [13] is “inactive”. Also, in assay [2], the call was inactive. Also, the Potency in [5] was 30.4 µM (active) and inactive; in [8], 35.3 µM (active) and inactive; in assay [9], 281 nM (active) and inactive; in assay [10] it was 1.12 µM (active) and inactive; in assay [11], 2.5 µM (active) and inactive.
For the compound `CNC(=O)O/N=C/C(C)(C)SC`, the outcome in [14] and in assay [2] was inactive. The Potency entry in assay [1], in assay [3], in [4], in [8], in assay [11] and in [12] was “inactive” each time. Further, the Potency result in [13] is “inactive”. For the same compound, the Potency is 69.2 µM (active) and inactive in assay [5]; 40.3 µM (active) and inactive in assay [9].
Take `Cc1ccc(O)c(C)c1`: the compound was classed as inactive in assay [14] and in assay [2]. Moreover, the Potency result in [1], in assay [3], in assay [4], in [5], in assay [15] and in [16] was “inactive” throughout. Besides, the Potency entry in [17], in assay [8], in assay [9], in assay [12] and in [13] was “inactive” each time. Besides, the Potency in [11] was 70 µM (active) and 29.5 µM (active).
For the compound `COC(=O)Nc1cccc(OC(=O)Nc2cccc(C)c2)c1`, the Potency entry in [1], in [3], in assay [4], in [18], in assay [15] and in [16] was “inactive” each time. The Potency result in assay [17], in assay [8], in assay [10], in assay [12] and in [13] was “inactive” throughout. For the same compound, in [2], the compound was called inactive. In addition, the Potency in [5] was 10.9 µM (active); in assay [9], 35.6 µM (active); in [11], 7.1 µM (active) and 17.8 µM (active).
Consider `CCOc1ccc(N)cc1`, for which the outcome in assay [14] and in assay [2] was inactive. Besides, the Potency entry in assay [1], in assay [3], in assay [4], in assay [5], in assay [15] and in [16] was “inactive” throughout. The Potency result in [17], in [12] and in [13] was “inactive” throughout. The Potency in [8] is 31.8 µM (active) and 39.9 µM (active); in assay [9], 40 µM (active) and inactive; in [11] it was 35.7 µM (active).
As for `CC[N+](=O)[O-]`, the Potency entry in [1], in assay [3], in assay [4], in [5], in [18] and in [15] was “inactive” each time. The Potency entry in assay [16], in [17], in assay [8], in [10], in assay [11] and in assay [12] was “inactive” throughout. For the same compound, the Potency result in [13] is “inactive”. Moreover, the outcome in [2] and in [19] was inactive. In addition, the Potency in assay [9] was 72.5 µM (active) and inactive.
Turning to `C=CC(=O)OCC(CC)CCCC` (configuration not stated), the Potency result in [1], in assay [3], in assay [4] and in assay [12] was “inactive” in each case. The compound was classed as inactive in [2].
Regarding `C=C(C)C(=O)OCC(CC)CCCC` (configuration not stated), the Potency entry in [1], in [3], in [4], in assay [5], in assay [15] and in assay [16] was “inactive” in each case. In addition, the Potency entry in assay [17], in assay [8], in [10], in [11], in [12] and in assay [13] was “inactive” in each case. Moreover, the call in assay [2] was inactive. For the same compound, the Potency in [9] is 40.7 µM (active) and inactive.
